HCMV inh = blocks human cytomegalovirus replication; HFF cells, HCMV-luciferase reporter, 72 h; active compounds read low; activity change, negative = inhibition, % at 57.5 µM; 410,000 compounds, 4.5% hits; in the data active = activity change below about -60%; inconclusive = no clear call, values can overlap the other calls; inactive = above about -39%
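Two-dose cell screen: HFF monolayers treated with compounds and infected with luciferase-expressing HCMV at 1 PFU/cell, 72 h at 37C, then lysed for luciferase measurement.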
FMDV antiviral = antivirals against foot and mouth disease virus. FMDV antiviral cell-based qHTS. Potency, µM (titrated, usually from 57.9 µM), without a hit: at the highest dose activity change, negative = inhibition, actives largely listed as inhibitors. 410,000 compounds, 1.2% hits. AID 1159524; calls by dose curve; tested in HEK293T cells; note: read-out not given here; potency is the fitted concentration of half-maximal effect; nearly all actives have a fitted effect of over 45% in size
Lassa entry inh = Lassa virus entry inhibition. AID 540256. 300,000 compounds, 1.2% hits. Potency, µM (top dose mostly 37.9 µM), inactives show at the highest dose activity change, negative = inhibition, actives largely listed as inhibitors. Lassa virus pseudotype entry inhibition, cell reporter; calls by dose curve; tested in HEK293 cells; note: potency is the fitted concentration of half-maximal effect; nearly all actives have a fitted effect of over 50% in size
Giardia FBPA inh = inhibitors of Giardia lamblia fructose-1,6-bisphosphate aldolase; purified Giardia FBPA; 290,000 compounds, 0.71% hits; AID 2451; Potency, µM (top dose mostly 59.6 µM), without a hit: at the top dose activity, negative = inhibition, most hits filed as inhibitors; note: potency is the fitted concentration of half-maximal effect; nearly all actives have a fitted effect of over 55% in size
Target sequence (A8B2U2 whole entry, looked up): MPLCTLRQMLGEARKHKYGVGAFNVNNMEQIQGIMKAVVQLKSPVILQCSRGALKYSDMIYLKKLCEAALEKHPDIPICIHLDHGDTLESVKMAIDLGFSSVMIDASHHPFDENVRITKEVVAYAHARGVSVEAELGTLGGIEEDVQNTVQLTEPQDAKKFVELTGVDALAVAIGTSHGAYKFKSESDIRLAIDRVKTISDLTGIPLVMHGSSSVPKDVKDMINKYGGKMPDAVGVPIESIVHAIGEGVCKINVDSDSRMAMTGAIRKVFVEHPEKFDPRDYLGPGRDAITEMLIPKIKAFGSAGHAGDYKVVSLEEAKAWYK
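Giardia FBPA (40 nM reagent) was preincubated 10 min at RT with compound (up to 57.5 uM final), then substrate plus GAPDH/TPI/NAD/arsenate coupling system with diaphorase/resazurin was added; resorufin fluorescence (525/598 nm) was read after 20 min.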
Marburg entry inh = inhibitors of Marburg virus binding or cell entry; Marburg virus pseudotyped entry inhibition, cell reporter; Potency, µM (titrated, usually from 37.8 µM), without a hit: at the top dose activity change, negative = inhibition, hits mostly inhibitors; 300,000 compounds, 1.8% hits; AID 540276; calls by dose curve; tested in HEK293 cells; note: potency is the fitted concentration of half-maximal effect
HCV inhibitor = blocks hepatitis C virus | Huh7.5.1 HCVcc-Cre infection, luciferase reporter, 44 h | Potency, µM (doses to about 41.8 µM), inactives show at the top dose activity change, negative = inhibition, most hits filed as inhibitors | 340,000 compounds, 3.4% hits | AID 651820; note: potency is the fitted concentration of half-maximal effect
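A cell-based infection assay in which seeded cells (1,000 per well) receive test compound after 4 h, are inoculated with HCVcc-Cre at approximately 0.5 moi, and are incubated 44 h before luminescence detection.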
The depositor's hits bear a star; ? = inconclusive; / = no result shown; ! = not confirmed by another sample; [ ] = another dose, or the depositor's remark. The list is not random: actives were taken first. Their share in the collection is about 8.3%. Unless noted, calls come from the whole dose curve; as a rule, active = well fitted curve in the direction sought with a large enough effect; inconclusive = small, poorly fitted or top-dose-only effect, or another doubt; inactive = no such curve, though single readings can be large; an effect the other way counts as inactive or inconclusive. % is set by controls: 0 for no effect and ±100 for the full control effect.

SMILES	HCMV inh	FMDV antiviral	Lassa entry inh	Giardia FBPA inh	Marburg entry inh	HCV inhibitor
CCCCOCC1CN(CCCC)S(=O)(=O)c2c(Oc3ccc(SC)c(C)c3)cccc2O1 (centres undefined)	-8	/	-16%[46.1 µM]	/	/	/
COc1nnc(-c2ccc(N3CCCCC3)c(NC(=O)c3ccccc3)c2)c2ccccc12	-25	8.9µM*	24%[46.1 µM]	/	?	/
Cc1ccc(S(=O)(=O)N(C)c2ccc(OCC(=O)Nc3nc(-c4ccccc4)cs3)cc2)cc1	-16	-29%	?	-3%	?	?
COc1ccccc1-c1noc(CCCC(=O)NC2CCCC2)n1	-25	-8%	5%[46.1 µM]	-8%	?	-4%
CCCCCCCCCCOC(=O)Cn1c(COc2ccccc2C)[n+](C)c2ccccc21	/	?	8.9µM*	-15%	25µM*	?
OCCN1CCN(c2cc(-c3ccccc3)c3ccccc3n2)CC1	-63*	?	-6%	-26%	?	?
Cc1cccc(/C=C/C(=O)c2ccc([N+](=O)[O-])o2)c1	-103*	25µM*	/	/	/	0.63µM*
Cc1cc(C)n(-c2cccc(C(=O)NCC3Cc4cc(Cl)cc(-c5cnccn5)c4O3)c2)n1 (centres undefined)	/	-18%	/	/	/	/
Cc1ccccc1/C=C/C(=O)c1ccc([N+](=O)[O-])o1	-103*	22µM*	/	/	/	?
O=C(CCCc1nc(-c2ccc(Cl)cc2)no1)NC1CCCCC1	1	?	?	2%	?	7.1µM*
CCCCNC(=O)CC1Nc2cc(C)c(C)cc2NC1=O (centres undefined)	-14	4%	13%[46.1 µM]	/	7%[46.1 µM]	/
Cc1ccc(N=C2C(=O)Nc3ccccc32)cc1	16	-10%	/	-12%	/	-7%
COc1cccc(CN2CCNCC2)c1OC	-5	3%	?	4%	?	-26%
CC(C)(C)c1ccc(C(=O)Nc2ccc(CN3CCS(=O)(=O)CC3)cc2)cc1	-80*	?	?	-1%	?	5.6µM*
Cc1ccc(-c2noc(CCC(=O)Nc3ccccc3C)n2)cc1	-6	12%	9%	-2%	-8%	?
CCN1CCN(c2ncnc3ccc(Br)cc23)CC1	-67*	-29%	-2%	8%	-21%	-9%
COc1ccc(OCC(=O)NCc2ccc3c(c2)CCN3C(=O)c2cccc(C)c2)cc1	?	-26%	?	/	/	/
Cc1ccc(C(c2ccccc2)c2c(C)[nH]c3ccccc23)s1 (centres undefined)	-83*	-21%	4%[46.1 µM]	/	/	/
Nc1cnccc1C(=O)O	-16	11%	13%[46.1 µM]	13µM*	-11%[46.1 µM]	13%
Nc1c(C(=O)NCc2ccccc2)c2nc3ccccc3nc2n1CCCN1CCOCC1	28	-12%	-24%	?	?	-6%
COCCCNc1nccc2[nH]c(-c3cccc(C)c3)nc12	26	/	/	/	/	/
O=C(Nc1ccc(-c2noc(CCc3ccccc3)n2)cc1)c1cccnc1	?	?	?	?	?	11µM*
COC(=O)C1CCCCN1Cc1ccc2c(c1)CN(C1CCSCC1)CCO2 (centres undefined)	/	-5%	/	/	/	/
N/C(=N\OC(=O)c1cc([N+](=O)[O-])ccc1Cl)c1ccccn1	31	-14%	?	-2%	?	11µM*
O=[N+]([O-])c1ccc(Nc2nc(NC3CCCCC3)nc(N3CCCC3)n2)cc1	-73*	-3%	-29%[46.1 µM]	-16%	?	?
SMILES	HCMV inh	FMDV antiviral	Lassa entry inh	Giardia FBPA inh	Marburg entry inh	HCV inhibitor
C[C@H](NC(=O)c1nc[nH]c1C(=O)NCCCCCNC(=O)OC(C)(C)C)C(=O)OC(C)(C)C	?	?	/	17%	/	11µM*
O=C(Nc1cc2ccc(O)cc2oc1=O)c1ccccc1	79	1%	-23%[46.1 µM]	/	/	/
CN(C(=O)c1cc(-c2ccccc2O)on1)c1ccccc1	11	0%	?	/	?	/
Cc1cc2nc(C)c(-c3nc4ccccc4[nH]3)nc2cc1C	20	/	/	/	/	/
CSc1c(CC(=O)NCCCO)n(Cc2ccccc2)c2ccccc12	24	?	/	-15%	/	12%
CC(C)CC(CSc1ccc(Br)cc1)N1CCN(CC(C)C)CCC1=O (centres undefined)	/	/	/	12%	/	/
COC(=O)[C@@]1(C)[C@H]2C(=O)N(Cc3ccccc3)C(=O)[C@H]2[C@H]2CN(C)C(=NC3CCCCC3)N21	-12	-2%	/	/	/	0.56µM*
Cc1cccn2c(=O)c3cc(C(=O)NCCN4CCOCC4)c(=N)n(Cc4ccc(F)cc4)c3nc12	-100*	-3%	5.6µM*	/	?	?
CCOc1ccc(-c2cc(C(=O)N3CCN(c4cccc(C(F)(F)F)c4)CC3)c3ccccc3n2)cc1	13	5%	?	/	/	/
CN(C)C(=S)SC(=S)N(C)C	/	/	/	16µM*	/	/
CSc1ccc(CCNC(=O)c2cccc3c2C(=O)N(C2CCCCC2)C3)cc1	/	-21%	/	/	/	11µM*
CC(C)c1cc(C(C)C)c(S(=O)(=O)N2CCNCC2)c(C(C)C)c1	-18	-7%	?	/	10µM*	6%
O=C(N[C@@H]1C/C=C\C[C@H](CC(=O)N(CCO)Cc2ccccc2)C(=O)N[C@@H](Cc2ccccc2)COC1=O)OCC1c2ccccc2-c2ccccc21	-69*	-11%	/	/	/	-18%
O=C(CCCc1nc(-c2ccc(Cl)cc2)no1)Nc1cccnc1	-72*	?	?	3%	-49%	?
CCN1CCN(C(=S)c2ccc(Cl)c(Cl)c2)CC1	-40	-18%	18%	?	-17%	-20%

Compound activity (PubChem BioAssay)
